Measurements from PubChem BioAssay AID1159580 (chemical genetic matrix, 2015).
Values joined by “and” are separate entries in the source; they are usually repeats but may differ in a detail not shown here. Equal values may be shown once. The campaign covered roughly 5,500 compounds. About 2,000 (36%) were called active. Inconclusive results (about 18%) are left out. Rule as the data show it: active = normalized growth mostly below about 0.91 (no sharp cut-off); inconclusive = no clear call, values can overlap the other calls; inactive = mostly above about 0.92. The list shows a part of the results.

Experiment: chemical genetic growth profiling, strain panel (AID 1159580);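 also: tested at 20 µM; growth read once vehicle control cultures reached saturation at 30 °C; 1 = growth at the plate median or of vehicle wells; lower values mean less growth of the strain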
Conditions: growth OD

Measured: normalized growth

CCC(C(N)=O)c1ccccc1 (configuration not stated)
inactive: S. cerevisiae deletion strains, locus YAL013W, strain DEP1, stronger effect = lower value 1.02 | S. cerevisiae deletion strains, locus YBR021W, strain FUR4, stronger effect = lower value 1.04 | S. cerevisiae deletion strains, locus YBR229C, strain ROT2, stronger effect = lower value 0.999 | S. cerevisiae deletion strains, locus YCL029C, strain bik1, stronger effect = lower value 0.992 | S. cerevisiae deletion strains, locus YDL035C, strain GPR1, stronger effect = lower value 1.03 | S. cerevisiae deletion strains, locus YDL074C, strain BRE1, stronger effect = lower value 1.04 | S. cerevisiae deletion strains, locus YDL101C, strain DUN1, stronger effect = lower value 1.01 | S. cerevisiae deletion strains, locus YDL134C, strain PPH21, stronger effect = lower value 1 | S. cerevisiae deletion strains, locus YDL185W, strain tfp1, stronger effect = lower value 0.997 | S. cerevisiae deletion strains, locus YDL192W, strain arf1, stronger effect = lower value 1 | S. cerevisiae deletion strains, locus YDR101C, strain arx1, stronger effect = lower value 0.986 | S. cerevisiae deletion strains, locus YDR150W, strain NUM1, stronger effect = lower value 1 | S. cerevisiae deletion strains, locus YDR162C, strain NBP2, stronger effect = lower value 1.03 | S. cerevisiae deletion strains, locus YDR318W, strain mcm21, stronger effect = lower value 0.998 | S. cerevisiae deletion strains, locus YDR388W, stronger effect = lower value 0.999 | S. cerevisiae deletion strains, locus YDR502C, strain sam2, stronger effect = lower value 1.01 | S. cerevisiae deletion strains, locus YEL061C, strain CIN8, stronger effect = lower value 1.02 | S. cerevisiae deletion strains, locus YER110C, stronger effect = lower value 0.987 | S. cerevisiae deletion strains, locus YER155C, strain BEM2, stronger effect = lower value 0.998 | S. cerevisiae deletion strains, locus YER167W, strain BCK2, stronger effect = lower value 1.01 | S. cerevisiae deletion strains, locus YGL078C, strain dbp3, stronger effect = lower value 1 | S. cerevisiae deletion strains, locus YGL086W, strain mad1, stronger effect = lower value 0.997 | S. cerevisiae deletion strains, locus YGL248W, strain PDE1, stronger effect = lower value 1 | S. cerevisiae deletion strains, locus YGR078C, strain PAC10, stronger effect = lower value 1.03 | S. cerevisiae deletion strains, locus YGR135W, strain pre9, stronger effect = lower value 1 | S. cerevisiae deletion strains, locus YGR229C, strain SMI1, stronger effect = lower value 1.01 | S. cerevisiae deletion strains, locus YGR252W, strain gcn5, stronger effect = lower value 1.11 | S. cerevisiae deletion strains, locus YHR030C, strain SLT2, stronger effect = lower value 1.01 and 0.954 | S. cerevisiae deletion strains, locus YHR079C, strain IRE1 (second series), stronger effect = lower value 0.99 | S. cerevisiae deletion strains, locus YHR079C, strain IRE1, stronger effect = lower value 0.992 | S. cerevisiae deletion strains, locus YHR094C, strain hxt1, stronger effect = lower value 0.982 | S. cerevisiae deletion strains, locus YHR129C, strain ARP1, stronger effect = lower value 1 | S. cerevisiae deletion strains, locus YHR200W, strain rpn10, stronger effect = lower value 1.01 | S. cerevisiae deletion strains, locus YIL066C, strain RNR3, stronger effect = lower value 1.01 | S. cerevisiae deletion strains, locus YIL073C, strain SPO22, stronger effect = lower value 0.946 | S. cerevisiae deletion strains, locus YIL125W, strain kgd1, stronger effect = lower value 1.01 | S. cerevisiae deletion strains, locus YIR030C, strain dcg1, stronger effect = lower value 0.998 | S. cerevisiae deletion strains, locus YJL095W, strain BCK1, stronger effect = lower value 1.03 and 0.98 | S. cerevisiae deletion strains, locus YJL134W, strain LCB3, stronger effect = lower value 1.01 | S. cerevisiae deletion strains, locus YJL168C, strain set2, stronger effect = lower value 0.981 | S. cerevisiae deletion strains, locus YJL187C, strain SWE1 (second series), stronger effect = lower value 1.01 | S. cerevisiae deletion strains, locus YJR043C, strain POL32, stronger effect = lower value 1.04 | S. cerevisiae deletion strains, locus YJR066W, strain TOR1, stronger effect = lower value 0.899 | S. cerevisiae deletion strains, locus YJR075W, strain HOC1, stronger effect = lower value 1.01 | S. cerevisiae deletion strains, locus YKL009W, strain mrt4, stronger effect = lower value 1.02 | S. cerevisiae deletion strains, locus YKL068W, stronger effect = lower value 0.998 | S. cerevisiae deletion strains, locus YKL085W, strain MDH1 (second series), stronger effect = lower value 1 | S. cerevisiae deletion strains, locus YKL085W, strain MDH1, stronger effect = lower value 1 | S. cerevisiae deletion strains, locus YKL190W, strain CNB1, stronger effect = lower value 1.02 | S. cerevisiae deletion strains, locus YKR001C, strain vps1, stronger effect = lower value 0.989 | S. cerevisiae deletion strains, locus YLR039C, strain RIC1, stronger effect = lower value 1.04 | S. cerevisiae deletion strains, locus YLR058C, strain SHM2, stronger effect = lower value 1.01 | S. cerevisiae deletion strains, locus YLR102C, strain apc9, stronger effect = lower value 0.983 | S. cerevisiae deletion strains, locus YLR113W, strain HOG1, stronger effect = lower value 1.01 | S. cerevisiae deletion strains, locus YLR262C, strain YPT6, stronger effect = lower value 1.04 | S. cerevisiae deletion strains, locus YLR268W, strain sec22, stronger effect = lower value 1.01 | S. cerevisiae deletion strains, locus YLR330W, strain CHS5, stronger effect = lower value 1.01 | S. cerevisiae deletion strains, locus YLR342W, strain FKS1 (second series), stronger effect = lower value 1.02 | S. cerevisiae deletion strains, locus YLR371W, strain rom2, stronger effect = lower value 0.984 | S. cerevisiae deletion strains, locus YLR418C, strain cdc73, stronger effect = lower value 1.06 | S. cerevisiae deletion strains, locus YML016C, strain PPZ1, stronger effect = lower value 1.01 | S. cerevisiae deletion strains, locus YML032C, strain rad52, stronger effect = lower value 1.01 | S. cerevisiae deletion strains, locus YML124C, strain tub3, stronger effect = lower value 0.994 | S. cerevisiae deletion strains, locus YMR078C, strain ctf18, stronger effect = lower value 0.996 | S. cerevisiae deletion strains, locus YMR223W, strain ubp8, stronger effect = lower value 0.986 | S. cerevisiae deletion strains, locus YMR263W, strain SAP30, stronger effect = lower value 1.02 | S. cerevisiae deletion strains, locus YMR307W, strain GAS1, stronger effect = lower value 1.1 | S. cerevisiae deletion strains, locus YNL067W, strain RPL9B, stronger effect = lower value 1.04 | S. cerevisiae deletion strains, locus YNL128W, strain TEP1, stronger effect = lower value 1.02 | S. cerevisiae deletion strains, locus YNL153C, strain GIM3, stronger effect = lower value 1.01 | S. cerevisiae deletion strains, locus YNL183C, strain NPR1, stronger effect = lower value 0.903 | S. cerevisiae deletion strains, locus YNL233W, strain BNI4, stronger effect = lower value 1.01 | S. cerevisiae deletion strains, locus YNL250W, strain rad50, stronger effect = lower value 1 | S. cerevisiae deletion strains, locus YNL271C, strain bni1, stronger effect = lower value 1 | S. cerevisiae deletion strains, locus YNL298W, strain CLA4, stronger effect = lower value 1.01 | S. cerevisiae deletion strains, locus YNL307C, strain MCK1, stronger effect = lower value 1.01 | S. cerevisiae deletion strains, locus YNL322C, strain KRE1, stronger effect = lower value 1.01 | S. cerevisiae deletion strains, locus YNR052C, strain pop2, stronger effect = lower value 0.984 | S. cerevisiae deletion strains, locus YOL006C, strain TOP1, stronger effect = lower value 1.06 | S. cerevisiae deletion strains, locus YOL012C, strain htz1 1.05 | S. cerevisiae deletion strains, locus YOL147C, strain pex11, stronger effect = lower value 0.988 | S. cerevisiae deletion strains, locus YOR061W, strain CKA2, stronger effect = lower value 1.01 | S. cerevisiae deletion strains, locus YOR069W, strain VPS5, stronger effect = lower value 1.01 | S. cerevisiae deletion strains, locus YOR136W, strain idh2, stronger effect = lower value 1 | S. cerevisiae deletion strains, locus YOR144C, strain elg1, stronger effect = lower value 0.997 | S. cerevisiae deletion strains, locus YOR184W, strain ser1, stronger effect = lower value 1 | S. cerevisiae deletion strains, locus YOR231W, strain MKK1, stronger effect = lower value 0.95 | S. cerevisiae deletion strains, locus YOR316C, strain cot1, stronger effect = lower value 0.988 | S. cerevisiae deletion strains, locus YPL055C, strain LGE1, stronger effect = lower value 1.05 | S. cerevisiae deletion strains, locus YPL241C, strain CIN2, stronger effect = lower value 1.01 | S. cerevisiae deletion strains, locus YPL256C, strain CLN2, stronger effect = lower value 0.962 | S. cerevisiae deletion strains, locus YPR119W, strain clb2, stronger effect = lower value 0.986 | S. cerevisiae deletion strains, locus YPR141C, strain kar3, stronger effect = lower value 1.01 | S. cerevisiae deletion strains, locus YPR163C, strain tif3, stronger effect = lower value 0.999 | S. cerevisiae deletion strains, locus YPR167C, strain met16, stronger effect = lower value 0.999 | S. cerevisiae deletion strains, strain wtn01, stronger effect = lower value 1 | S. cerevisiae strains, strain wild type, stronger effect = lower value 1.01
